# Source: PubChem BioAssay (EPA / NIEHS)
# Where “and” joins values, the source holds several entries; their conditions need not be identical. Equal entries are not always repeated. Results filed as inconclusive are left out. Calls of active or inactive are those of the source. The calls were made as follows, unless noted: active = hit-call score of the fitted dose curve at least 0.9, where 1 is the maximum; inconclusive = response in the unintended direction; inactive = score below 0.9.
# Assays:
# [1] = system: Sodium/Iodide Symporter (NIS), SLC5A5 (gene 6528); assay: CPHEA_Stoker_NIS_Inhibition_RAIU: CPHEA's Radioactive Iodide Uptake (RAIU) Assay for Sodium/Iodide Symporter (NIS) Inhibition, Stoker and Laws Labs (AID 2283841)
# Procedure, shortened: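 HEK293T cells stably expressing human NIS (hNIS-HEK293T-EPA) were exposed to test chemicals at 0.001–100uM (0.5% final DMSO) with 125I at a final 329pM in HBSS/10mM HEPES pH 7.4. After 2 hours at room temperature and ice-cold washes, intracellular 125I was counted as CPM and normalized to DMSO wells.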
# [2] = system: turtle Thyroid Hormone Receptor, alpha (TRa), gene 101949057; assay: ATG_trTRa_XSP2: Attagene TRANS-FACTORIAL Multi-Species (XSP1) HepG2 Assay for turtle Thyroid Hormone Receptor, alpha (TRa) (AID 2283834);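 also: hits raise reporter mRNA over the DMSO baseline so AC50 marks activators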
# Procedure, shortened: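 Transfection of HepG2 with multiple reporter transcription units, then chemical dosing for 24 h. Total RNA was reverse-transcribed, reporter sequences PCR-amplified and FAM-labelled, then sized by capillary electrophoresis. DMSO served as baseline.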
# [3] = ATG_M_61_XSP2: Attagene TRANS-FACTORIAL Multi-Species (XSP2) HepG2 Assay for M61 Transcription Factor (Internal Marker) (AID 2283835; active = hit-call score of the fitted dose curve at least 0.9, where 1 is the maximum; inactive = score below 0.9;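 also: reporter mRNA of an internal background marker read by RT-PCR and capillary electrophoresis; active means a rise in signal above the DMSO baseline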)
# Procedure, shortened: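 First, HepG2 cells are transfected with reporter units under GAL4-UAS control. Next, chemicals are applied for 24 h. Then total RNA is reverse-transcribed, amplified, fluorescently labelled and sized by capillary electrophoresis, with gain of signal scored against DMSO.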
# [4] = target: zebrafish Thyroid Hormone Receptor beta (TRb), thrb (gene 30607) (UniProt Q9PVE4); assay: ATG_zfTRb_XSP2: Attagene TRANS-FACTORIAL Multi-Species (XSP1) HepG2 Assay for zebrafish Thyroid Hormone Receptor beta (TRb) (AID 2283836);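 as to AC50: potency for induction of reporter signal above DMSO so agonist direction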
# zebrafish Thyroid Hormone Receptor beta (TRb), thrb (gene 30607), sequence (Q9PVE4 whole entry, looked up, the tested form may be a part): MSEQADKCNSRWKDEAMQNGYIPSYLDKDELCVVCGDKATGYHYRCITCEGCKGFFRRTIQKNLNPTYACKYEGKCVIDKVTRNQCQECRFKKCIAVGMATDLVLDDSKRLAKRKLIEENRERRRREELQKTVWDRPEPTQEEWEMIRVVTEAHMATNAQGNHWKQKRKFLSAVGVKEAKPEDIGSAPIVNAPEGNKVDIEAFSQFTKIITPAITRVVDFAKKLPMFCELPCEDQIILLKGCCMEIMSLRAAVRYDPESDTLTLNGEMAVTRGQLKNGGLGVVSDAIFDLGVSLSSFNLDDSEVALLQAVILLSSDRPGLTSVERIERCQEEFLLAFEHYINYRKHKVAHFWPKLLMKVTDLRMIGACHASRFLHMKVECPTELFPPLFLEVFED
# Procedure, shortened: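 HepG2 cells transiently transfected with chimeric zebrafish TRb-GAL4 reporter units, dosed 24 h with 3 nM 6-alpha-fluorotestosterone and 1.5 nM norgestrel present. Reporter mRNA quantified by RT-PCR and capillary electrophoresis; gain fitted against DMSO.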
# [5] = target: human Thyroid hormone Receptor alpha (TRa), THRA (gene 7067) (UniProt P10827); assay: ATG_hTRa_XSP2: Attagene TRANS-FACTORIAL Multi-Species (XSP2) HepG2 Assay for human Thyroid hormone Receptor alpha (TRa) (AID 2283838)
# human Thyroid hormone Receptor alpha (TRa), THRA (gene 7067), sequence (P10827 whole entry, looked up, the tested form may be a part): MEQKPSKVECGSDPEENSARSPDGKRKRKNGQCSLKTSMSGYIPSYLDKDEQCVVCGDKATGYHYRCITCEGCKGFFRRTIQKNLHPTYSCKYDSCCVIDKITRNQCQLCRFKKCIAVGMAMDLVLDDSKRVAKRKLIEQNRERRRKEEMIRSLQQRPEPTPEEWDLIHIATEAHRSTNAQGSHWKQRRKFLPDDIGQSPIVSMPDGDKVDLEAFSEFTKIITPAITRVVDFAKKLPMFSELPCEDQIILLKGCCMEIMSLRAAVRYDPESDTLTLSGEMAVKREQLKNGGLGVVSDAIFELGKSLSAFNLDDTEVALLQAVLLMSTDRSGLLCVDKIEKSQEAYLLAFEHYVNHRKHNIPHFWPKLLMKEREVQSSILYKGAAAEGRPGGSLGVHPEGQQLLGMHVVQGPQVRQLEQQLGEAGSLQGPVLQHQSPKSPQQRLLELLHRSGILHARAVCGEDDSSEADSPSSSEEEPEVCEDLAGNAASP
# Procedure, shortened: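 HepG2 cells were transiently transfected with GAL4-UAS reporter units for chimeric human TRa-Gal4 and dosed for 24 hours, with 3 nM 6-alpha-fluorotestosterone and 1.5 nM norgestrel present. Reporter mRNA was quantified by RT-PCR, FAM labelling and capillary electrophoresis, with gain of signal fitted versus DMSO.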
# [6] = target: frog Thyroid hormone Receptor alpha (TRa), thra-a (gene 397942) (UniProt P15204); assay: ATG_frTRa_XSP2: Attagene TRANS-FACTORIAL Multi-Species (XSP2) HepG2 Assay for frog Thyroid hormone Receptor alpha (TRa) (AID 2283839);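 as to AC50: AC50 reflects induction of frog TRa-driven reporter mRNA above DMSO baseline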
# frog Thyroid hormone Receptor alpha (TRa), thra-a (gene 397942), sequence (P15204 whole entry, looked up, the tested form may be a part): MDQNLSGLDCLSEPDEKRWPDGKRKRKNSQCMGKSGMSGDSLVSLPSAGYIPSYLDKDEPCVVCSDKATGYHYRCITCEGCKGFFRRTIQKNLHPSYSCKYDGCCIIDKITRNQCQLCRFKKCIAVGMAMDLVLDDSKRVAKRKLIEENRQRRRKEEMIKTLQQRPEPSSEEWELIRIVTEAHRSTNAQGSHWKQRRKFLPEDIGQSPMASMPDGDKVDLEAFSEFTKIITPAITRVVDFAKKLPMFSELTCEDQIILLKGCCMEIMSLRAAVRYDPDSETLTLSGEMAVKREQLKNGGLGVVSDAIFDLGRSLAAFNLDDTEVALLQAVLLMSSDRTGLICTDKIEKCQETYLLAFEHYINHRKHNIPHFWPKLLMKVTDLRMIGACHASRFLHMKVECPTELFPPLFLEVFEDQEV
# Procedure, shortened: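 Transfect HepG2 with multiple reporter units (GAL4-UAS), dose chemical, incubate 24 h. Isolate RNA, reverse-transcribe, PCR-amplify reporter, label with 6-FAM by primer extension, digest with HpaI, run capillary electrophoresis; induction scored against DMSO.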
# [7] = target: human Thyroid hormone Receptor beta (TRb), THRB (gene 7068) (UniProt P10828); assay: ATG_hTRb_XSP2: Attagene TRANS-FACTORIAL Multi-Species (XSP2) HepG2 Assay for human Thyroid hormone Receptor beta (TRb) (AID 2283840);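 also: actives raise reporter mRNA so potency reflects agonist-like gain of signal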
# human Thyroid hormone Receptor beta (TRb), THRB (gene 7068), sequence (P10828 whole entry, looked up, the tested form may be a part): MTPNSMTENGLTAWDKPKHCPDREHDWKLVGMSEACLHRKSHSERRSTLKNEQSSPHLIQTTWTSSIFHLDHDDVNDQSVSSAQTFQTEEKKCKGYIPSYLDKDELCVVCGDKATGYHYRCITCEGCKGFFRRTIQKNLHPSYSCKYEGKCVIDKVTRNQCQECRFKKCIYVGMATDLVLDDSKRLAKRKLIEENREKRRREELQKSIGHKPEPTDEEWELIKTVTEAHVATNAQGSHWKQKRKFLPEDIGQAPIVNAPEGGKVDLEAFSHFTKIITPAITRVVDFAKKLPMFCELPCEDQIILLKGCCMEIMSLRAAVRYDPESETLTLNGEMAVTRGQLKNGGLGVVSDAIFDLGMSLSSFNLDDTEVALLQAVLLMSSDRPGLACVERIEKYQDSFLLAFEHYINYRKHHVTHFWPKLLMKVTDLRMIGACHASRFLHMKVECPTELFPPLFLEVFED
# Procedure, shortened: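 Transient transfection of human HepG2 with multi-species NR-Gal4/GAL4-UAS reporter constructs; 24 h compound treatment; RNA isolation, reverse transcription, PCR and HpaI digest; capillary electrophoresis of labeled fragments; activity fitted upward versus DMSO.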
# [8] = ATG_XTT_Cytotoxicity_XSP2: Cytotoxicity Assessment in the Attagene TRANS-FACTORIAL Multi-Species (XSP2) HepG2 Assay (AID 2283837)
# Procedure, shortened: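 HepG2 cells, transiently transfected with multiple reporter constructs, exposed to chemical for 24 h. Cell number assessed with XTT fluorescence read-out; loss of signal fitted relative to DMSO.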
# [9] = CEETOX_H295R_11DCORT_noMTC: CeeTox H295R High-throughput Steroidogenesis Assay for 11-Deoxycortisol (11DCORT), maximum tolerated concentration (MTC) filtered results only (AID 2283911; active = hit-call score of the fitted dose curve at least 0.9, where 1 is the maximum; inactive = score below 0.9); conditions: actives raise or lower the signal
# Procedure, shortened: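 Steroidogenesis was stimulated in H295R cells with 10 uM forskolin for 48 h before a 48 h chemical exposure. Secreted 11-deoxycortisol was measured by tandem mass spectrometry and fitted bidirectionally against DMSO controls.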
# [10] = CEETOX_H295R_OHPREG_noMTC: CeeTox H295R High-throughput Steroidogenesis Assay for OH-Pregnenolone (OHPREG), maximum tolerated concentration (MTC) filtered results only (AID 2283912; active = hit-call score of the fitted dose curve at least 0.9, where 1 is the maximum; inactive = score below 0.9); conditions: actives raise or lower the signal
# Procedure, shortened: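 Steroidogenesis in H295R cells (OECD 456, modified): after 48 h forskolin priming and 48 h chemical treatment, secreted 17alpha-hydroxypregnenolone is measured by HPLC-MS/MS. Activity is fitted in both directions against DMSO; concentrations are not filtered by MTT-based MTC.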
# [11] = CEETOX_H295R_OHPROG_noMTC: CeeTox H295R High-throughput Steroidogenesis Assay for OH-Progesterone (OHPROG), maximum tolerated concentration (MTC) filtered results only (AID 2283914; active = hit-call score of the fitted dose curve at least 0.9, where 1 is the maximum; inactive = score below 0.9); conditions: actives raise or lower the signal
# Procedure, shortened: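 Forskolin 10 uM, 48 h prestim → test cmpd in DMSO (0.1% final), 48 h → medium MTBE extraction → LC-MS/MS quant of 17alpha-OH-progesterone. Bidirectional fit vs DMSO; no MTT-based MTC filtering.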
# [12] = CEETOX_H295R_CORTISOL_noMTC: CeeTox H295R High-throughput Steroidogenesis Assay for Cortisol, maximum tolerated concentration (MTC) filtered results only (AID 2283916; active = hit-call score of the fitted dose curve at least 0.9, where 1 is the maximum; inactive = score below 0.9); conditions: actives raise or lower the signal
# Procedure, shortened: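 Cortisol secretion measured by LC-MS/MS after 48 h chemical treatment (final 0.1% DMSO) of forskolin-primed (10 uM, 48 h) H295R cells; gain or loss fitted relative to DMSO, without maximum-tolerated-concentration filtering.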
# [13] = CEETOX_H295R_CORTIC_noMTC: CeeTox H295R High-throughput Steroidogenesis Assay for Corticosterone (CORTIC), maximum tolerated concentration (MTC) filtered results only (AID 2283917; active = hit-call score of the fitted dose curve at least 0.9, where 1 is the maximum; inactive = score below 0.9); conditions: actives raise or lower the signal
# Procedure, shortened: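 Following OECD 456 with minor changes, H295R cultures received 10 uM forskolin for 48 h, then test chemical at 0.1% DMSO for 48 h. Media steroids were extracted and measured by LC-MS/MS.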
# [14] = CEETOX_H295R_DOC_noMTC: CeeTox H295R High-throughput Steroidogenesis Assay for DOC, maximum tolerated concentration (MTC) filtered results only (AID 2283918; active = hit-call score of the fitted dose curve at least 0.9, where 1 is the maximum; inactive = score below 0.9); conditions: actives raise or lower the signal
# Procedure, shortened: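 11-Deoxycorticosterone secreted by human adrenal H295R cells quantified by HPLC-MS/MS after 48 h chemical exposure (0.1% DMSO), following 48 h 10 uM forskolin prestimulation. Concentrations not filtered by MTT-derived MTC; bidirectional fitting.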
# [15] = CEETOX_H295R_ESTRADIOL_noMTC: CeeTox H295R High-throughput Steroidogenesis Assay for Estradiol, maximum tolerated concentration (MTC) filtered results only (AID 2283919; active = hit-call score of the fitted dose curve at least 0.9, where 1 is the maximum; inactive = score below 0.9); conditions: actives raise or lower the signal
# Procedure, shortened: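 H295R human adrenal cells pre-stimulated 48 h with 10 uM forskolin, then exposed 48 h to chemical (0.1% DMSO final). Estradiol in medium measured by HPLC-MS/MS after MTBE extraction and dansyl derivatization; bidirectional fit versus DMSO, concentrations not MTT-filtered.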
# [16] = CEETOX_H295R_PROG_noMTC: CeeTox H295R High-throughput Steroidogenesis Assay for Progesterone (PROG), maximum tolerated concentration (MTC) filtered results only (AID 2283920; active = hit-call score of the fitted dose curve at least 0.9, where 1 is the maximum; inactive = score below 0.9); conditions: actives raise or lower the signal
# Procedure, shortened: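 H295R cells; forskolin 10 uM x 48 h prestim; test cpd 48 h, 0.1% DMSO final; media progesterone via LC-MS/MS; bidirectional fit vs DMSO; no MTT-based MTC filter applied.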
# [17] = CEETOX_H295R_ESTRONE_noMTC: CeeTox H295R High-throughput Steroidogenesis Assay for Estrone, maximum tolerated concentration (MTC) filtered results only (AID 2283921; active = hit-call score of the fitted dose curve at least 0.9, where 1 is the maximum; inactive = score below 0.9); conditions: actives raise or lower the signal
# Procedure, shortened: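 H295R cells prestimulated 48 h with 10 uM forskolin, then exposed 48 h to chemical in 0.1% DMSO; medium estrone measured by HPLC-MS/MS after MTBE extraction and dansyl derivatization, fitted bidirectionally versus DMSO without MTT-based MTC filtering.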
smiles,measurement,setting,value
CCOC1Oc2ccc(OS(C)(=O)=O)cc2C1(C)C (configuration not stated),outcome,[1],inactive
Oc1cc(Cl)ccc1Oc1ccc(Cl)cc1Cl,AC50,[2],4.84 µM (active)
same,outcome,[3],inactive
same,outcome,[4],inactive
same,outcome,[5],inactive
same,AC50,[6],2.46 µM (active)
same,AC50,[7],4.77 µM (active)
Oc1ccc(Cl)cc1Cc1ccccc1,outcome,[2],inactive
same,outcome,[3],inactive
same,AC50,[4],10 µM (active)
same,outcome,[5],inactive
same,AC50,[6],10 µM (active)
same,outcome,[7],inactive
same,AC50,[1],50 µM (active) and 11.2 µM (active) and 21.7 µM (active)
O=S1OCC2C(CO1)C1(Cl)C(Cl)=C(Cl)C2(Cl)C1(Cl)Cl (configuration not stated),outcome,[3],inactive
same,outcome,[4],inactive
same,outcome,[6],inactive
same,outcome,[7],inactive
same,AC50,[1],50 µM (active)
CC1(C)C(C=C(Cl)Cl)C1C(=O)OC(C#N)c1ccc(F)c(Oc2ccccc2)c1 (configuration not stated),outcome,[2],inactive
same,outcome,[4],inactive
same,AC50,[6],37.1 µM (active)
same,outcome,[7],inactive
N#Cc1c(Cl)c(Cl)c(Cl)c(C#N)c1Cl,outcome,[1],inactive
CC[C@H](C)[C@H]1O[C@]2(C=C[C@@H]1C)C[C@@H]1C[C@@H](C/C=C(\C)[C@@H](O[C@H]3C[C@H](OC)[C@@H](O[C@H]4C[C@H](OC)[C@@H](O)[C@H](C)O4)[C@H](C)O3)[C@@H](C)/C=C/C=C3\CO[C@@H]4[C@H](O)C(C)=C[C@@H](C(=O)O1)[C@]34O)O2 (tested in a mixture with another compound),outcome,[1],inactive
CC(C)(C)C(O)/C(=C\c1ccc(Cl)cc1Cl)n1cncn1 (configuration not stated),outcome,[2],inactive
same,outcome,[3],inactive
same,outcome,[4],inactive
same,AC50,[8],100 µM (active)
same,outcome,[5],inactive
same,outcome,[6],inactive
same,outcome,[7],inactive
same,AC50,[1],35.9 µM (active)
CC1(c2ccc(Oc3ccccc3)cc2)OC(=O)N(Nc2ccccc2)C1=O (configuration not stated),outcome,[1],inactive
COP(=S)(OC)Oc1ccc(SC)c(C)c1,outcome,[2],inactive
same,outcome,[3],inactive
same,outcome,[5],inactive
same,outcome,[6],inactive
same,outcome,[7],inactive
same,outcome,[1],inactive
CC(C)OC(=O)Nc1cccc(Cl)c1,outcome,[1],inactive
COc1nn(CSP(=S)(OC)OC)c(=O)s1,outcome,[1],inactive
O=C(Nc1ccccc1)Nc1cnns1,outcome,[1],inactive
same,AC50,[9],35.2 µM (active)
same,AC50,[10],14.3 µM (active)
same,AC50,[11],37.8 µM (active)
same,AC50,[12],41.7 µM (active)
same,AC50,[13],31.8 µM (active)
same,AC50,[14],25.4 µM (active)
same,outcome,[15],inactive
same,AC50,[16],34.7 µM (active)
same,outcome,[17],inactive
